Several values for one entry are separate records, joined by “and”; a condition that tells them apart may be missing. Equal entries are not always repeated. Records with an inconclusive call do not appear. Activity calls are given as the source filed them. Unless noted, the call rests on the fitted dose curve.

Experiment [1] can be described thus: qHTS assay to identify small molecule antagonists of the sonic hedgehog signaling (Shh) pathway (AID 1259369). Further: nearly all actives have a fitted effect of over 45% in size. Further: potency means the concentration at half of the fitted maximal effect. The settings on record: NIH/3T3 Gli1-Luc reporter, Shh antagonist, luminescence 24 h; series mostly up to 92.4 µM. Summed up: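 Screening used 3T3Gli1-Luc cells at 2,000 per well, compounds delivered in DMSO, and conditioned medium as agonist stimulus; plates incubated 24hr at 37 C and 5% CO2 before a 30min luciferase step.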
For orientation: In qHTS, concentration-response curves come from the screen itself.

Experiment [2] addresses Estrogen receptor beta (Homo sapiens) (UniProt Q92731). Kind of experiment: qHTS assay to identify small molecule agonists of the estrogen receptor beta (ER-beta) signaling pathway (AID 1259377; active means well fitted activation curve with a large enough effect in the signal ratio in the repeat runs, not every such curve was filed as active; the % refers to the signal ratio; further: potency means the concentration at half of the fitted maximal effect). The note with it: ER-beta-UAS-bla HEK293T, beta-lactamase FRET ratio, 16 h; series mostly up to 92.4 µM. Summed up:
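HEK293T ER-beta-UAS-bla; 2% charcoal-stripped FBS; cells pre-incubated 6 hr, compound 16 hr, 37C/5% CO2; LiveBLAzer B/G FRET substrate 2 h RT; fluorescence intensity read.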

Experiment [3] is described as follows: qHTS assay to identify small molecule agonists of the estrogen receptor beta (ER-beta) signaling pathway - cell viability counter screen (AID 1259380; active means well fitted curve in the direction sought with a large enough effect in the repeat runs; an effect the other way counts as inactive or inconclusive; further: nearly all actives have a fitted effect of over 30% in size; further: potency means the concentration at half of the fitted maximal effect). The note with it: ER-beta-bla HEK293T viability, CellTiter-Glo luminescence, 16 h; series mostly up to 92.4 µM. The procedure, abridged:
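Viability of ER-beta-UAS-bla HEK293T cells was determined by CellTiter-Glo luminescence following 16 hr treatment with test compounds at 37C.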

Experiment [4] can be described thus: qHTS assay to identify small molecule agonists or antagonists of the thyroid stimulating hormone receptor (TSHR) signaling pathway - wild type cell line counter screen (AID 1259384). The note with it: HEK293 wild type, cAMP HTRF counter-screen, stronger effect = higher value; series mostly up to 92.4 µM. The procedure, abridged: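 Wild-type HEK293 cells were plated 18 h at 37 C/5% CO2, pin-dosed with compound plus Ro20-1724 medium, held 30 min at room temperature, then given cAMP-d2 and anti-cAMP-cryptate; fluorescence was read after 1 h. Fifteen concentrations, triplicate.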

Experiment [5] addresses Thyrotropin receptor (Homo sapiens) (UniProt P16473). Kind of experiment: qHTS assay to identify small molecule antagonists of the thyroid stimulating hormone receptor (TSHR) signaling pathway (AID 1259385). Further: nearly all actives have a fitted effect of over 20% in size. The note with it: TSHR-HEK293 cAMP HTRF, TSH-stimulated antagonist mode; series mostly up to 92.4 µM. The procedure, abridged:
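TSHR-HEK293 cells were plated and held 18 h at 37C/5% CO2, then given compound plus Ro20-1724 and stimulated with TSH at 1.5 ng/mL final. After 30 min at room temperature, cAMP was detected with cAMP-d2/anti-cAMP-cryptate (1 h) by fluorescence.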

For experiment [6], the target named is Estrogen receptor beta (Homo sapiens) (UniProt Q92731). The experiment in a line: qHTS assay to identify small molecule antagonists of the estrogen receptor beta (ER-beta) signaling pathway (AID 1259378; active means well fitted inhibition curve with a large enough effect in the signal ratio in the repeat runs, not every such curve was filed as active; the % refers to the signal ratio; further: potency means the concentration at half of the fitted maximal effect). The settings on record: ER-beta-UAS-bla HEK293T, beta-lactamase FRET ratio, 16 h; series mostly up to 92.4 µM. The procedure, abridged: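 ER-beta-UAS-bla HEK293T (GripTite) cells in 2% charcoal-stripped FBS medium were preincubated 6 hr at 37C, dosed with compound, then stimulated with 1 nM E2 (final) for 16 hr; beta-lactamase reporter read by B/G FRET fluorescence after 2 hr substrate loading.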

A short description of experiment [7]: qHTS assay to identify small molecule agonists of the androgen receptor (AR) signaling pathway in the presence of an antagonist - cell viability counter screen (AID 1259379; active means well fitted curve in the direction sought with a large enough effect in the repeat runs; an effect the other way counts as inactive or inconclusive; further: nearly all actives have a fitted effect of over 25% in size; further: potency means the concentration at half of the fitted maximal effect). The note with it: MDA-kb2 viability, CellTiter-Fluor, 16 h; series mostly up to 92.4 µM. The procedure, abridged: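 In MDA-kb2 cells (human breast carcinoma, MMTV-luciferase), compounds at 15 concentrations plus 3.0uM nilutamide; 16 hr, 37C, 0% CO2; CellTiter-Fluor fluorescence read for viability.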

For experiment [8], the target named is Estrogen receptor (Homo sapiens) (UniProt P03372). Kind of experiment: qHTS assay to identify small molecule agonists of the estrogen receptor alpha (ER-alpha) signaling pathway in the presence of an antagonist (AID 1259383). Further: top concentration of the series differs between compounds; nearly all actives have a fitted effect of over 15% in size. The note with it: VM7Luc4E2 cells, ERE-luciferase, +ICI-182,780, 22 h; series mostly up to 92.4 µM. Summed up:
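In VM7Luc4E2 cells, 4,000 per well, compounds at 15 concentrations were co-incubated 22hr at 37C with 10.0nM final ICI-182,780. Luminescence from the stably transfected 4×ERE-luciferase reporter was recorded 30min after ONE-Glo addition.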

Experiment [9] in a line: qHTS assay to identify small molecule antagonists of the estrogen receptor beta (ER-beta) signaling pathway - cell viability counter screen (AID 1259382; active means well fitted curve in the direction sought with a large enough effect in the repeat runs; an effect the other way counts as inactive or inconclusive; further: nearly all actives have a fitted effect of over 55% in size; further: potency means the concentration at half of the fitted maximal effect). The settings on record: ER-beta-UAS-bla HEK293T viability, CellTiter-Glo luminescence, 16 h; series mostly up to 92.4 µM. The procedure, abridged:
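Tox21 10K library tested in qHTS format on ER-beta-bla HEK293T cells stimulated with 1nM E2; 16 hr treatment at 37C. Same-well CellTiter-Glo luminescence served as the cell viability measure.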

For experiment [10], the target named is Androgen receptor (Homo sapiens) (UniProt P10275). The experiment in a line: qHTS assay to identify small molecule agonists of the androgen receptor (AR) signaling pathway in the presence of an antagonist (AID 1259381). Further: nearly all actives have a fitted effect of over 15% in size. The settings on record: MDA-kb2 MMTV-luciferase, AR agonist + nilutamide, 16 h; series mostly up to 92.4 µM. Summed up: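 Here, 15-concentration compound series were pin-transferred onto MDA-kb2 MMTV-luciferase cells already dosed with nilutamide (3.0uM final). After 16hr at 37C, ONE-Glo was added and luminescence read 30min later at room temperature.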
Chain of Androgen receptor (Homo sapiens) (P10275 whole entry, looked up): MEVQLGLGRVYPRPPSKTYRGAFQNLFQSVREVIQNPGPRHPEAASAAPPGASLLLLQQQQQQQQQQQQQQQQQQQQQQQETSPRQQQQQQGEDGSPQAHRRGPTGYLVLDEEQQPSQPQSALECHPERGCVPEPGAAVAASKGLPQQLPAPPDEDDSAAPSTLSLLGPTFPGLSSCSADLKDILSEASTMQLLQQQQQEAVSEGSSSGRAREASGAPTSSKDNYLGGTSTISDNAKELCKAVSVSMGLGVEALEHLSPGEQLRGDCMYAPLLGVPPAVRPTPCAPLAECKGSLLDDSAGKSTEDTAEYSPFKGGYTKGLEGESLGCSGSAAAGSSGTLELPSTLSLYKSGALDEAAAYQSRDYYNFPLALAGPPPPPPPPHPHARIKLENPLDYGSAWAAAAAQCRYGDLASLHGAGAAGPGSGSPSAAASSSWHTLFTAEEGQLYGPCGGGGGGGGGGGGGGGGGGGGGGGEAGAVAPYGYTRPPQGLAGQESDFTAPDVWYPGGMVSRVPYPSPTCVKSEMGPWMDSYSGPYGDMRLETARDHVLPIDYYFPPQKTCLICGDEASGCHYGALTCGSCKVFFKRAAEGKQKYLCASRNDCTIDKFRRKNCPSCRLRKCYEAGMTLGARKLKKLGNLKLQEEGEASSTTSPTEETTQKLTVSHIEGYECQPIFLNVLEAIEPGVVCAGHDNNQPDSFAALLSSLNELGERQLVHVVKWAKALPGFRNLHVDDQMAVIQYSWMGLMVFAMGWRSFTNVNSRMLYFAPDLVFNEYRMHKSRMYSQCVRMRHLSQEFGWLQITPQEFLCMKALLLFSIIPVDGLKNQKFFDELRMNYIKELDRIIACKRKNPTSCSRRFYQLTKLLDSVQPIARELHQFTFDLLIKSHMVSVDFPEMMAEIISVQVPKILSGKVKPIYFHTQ

Chain of Thyrotropin receptor (Homo sapiens) (P16473 whole entry, looked up): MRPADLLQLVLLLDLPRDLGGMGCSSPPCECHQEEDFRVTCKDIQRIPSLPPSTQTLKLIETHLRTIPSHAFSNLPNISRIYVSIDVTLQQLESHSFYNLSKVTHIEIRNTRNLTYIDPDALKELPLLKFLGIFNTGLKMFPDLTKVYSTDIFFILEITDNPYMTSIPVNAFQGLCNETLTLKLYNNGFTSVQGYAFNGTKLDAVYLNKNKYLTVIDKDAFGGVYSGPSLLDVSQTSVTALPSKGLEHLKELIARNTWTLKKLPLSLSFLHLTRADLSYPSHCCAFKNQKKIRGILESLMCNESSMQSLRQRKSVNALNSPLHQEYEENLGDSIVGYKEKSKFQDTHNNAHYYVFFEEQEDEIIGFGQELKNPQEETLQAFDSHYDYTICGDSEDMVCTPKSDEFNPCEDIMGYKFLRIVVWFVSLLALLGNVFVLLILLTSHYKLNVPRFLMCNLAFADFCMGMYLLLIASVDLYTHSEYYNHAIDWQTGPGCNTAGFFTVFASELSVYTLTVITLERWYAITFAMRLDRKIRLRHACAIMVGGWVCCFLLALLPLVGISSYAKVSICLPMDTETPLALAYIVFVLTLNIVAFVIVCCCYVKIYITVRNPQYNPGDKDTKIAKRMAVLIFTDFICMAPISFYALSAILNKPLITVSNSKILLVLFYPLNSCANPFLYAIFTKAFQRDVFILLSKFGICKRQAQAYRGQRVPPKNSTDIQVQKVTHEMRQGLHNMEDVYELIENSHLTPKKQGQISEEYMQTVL
Chain of Estrogen receptor beta (Homo sapiens) (Q92731 whole entry, looked up): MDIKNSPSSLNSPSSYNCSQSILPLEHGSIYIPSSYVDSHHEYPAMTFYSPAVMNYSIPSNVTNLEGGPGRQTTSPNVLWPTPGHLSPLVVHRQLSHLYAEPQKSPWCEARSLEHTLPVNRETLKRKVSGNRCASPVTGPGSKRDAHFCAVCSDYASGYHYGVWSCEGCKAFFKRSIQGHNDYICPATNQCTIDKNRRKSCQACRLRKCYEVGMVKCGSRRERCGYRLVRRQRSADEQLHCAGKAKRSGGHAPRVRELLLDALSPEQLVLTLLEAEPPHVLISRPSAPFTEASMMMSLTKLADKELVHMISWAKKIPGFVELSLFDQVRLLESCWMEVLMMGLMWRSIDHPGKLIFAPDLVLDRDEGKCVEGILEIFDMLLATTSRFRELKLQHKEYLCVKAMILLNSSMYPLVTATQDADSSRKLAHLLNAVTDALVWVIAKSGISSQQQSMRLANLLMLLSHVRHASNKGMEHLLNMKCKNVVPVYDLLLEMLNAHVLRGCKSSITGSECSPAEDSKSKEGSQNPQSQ
Chain of Estrogen receptor (Homo sapiens) (P03372 whole entry, looked up): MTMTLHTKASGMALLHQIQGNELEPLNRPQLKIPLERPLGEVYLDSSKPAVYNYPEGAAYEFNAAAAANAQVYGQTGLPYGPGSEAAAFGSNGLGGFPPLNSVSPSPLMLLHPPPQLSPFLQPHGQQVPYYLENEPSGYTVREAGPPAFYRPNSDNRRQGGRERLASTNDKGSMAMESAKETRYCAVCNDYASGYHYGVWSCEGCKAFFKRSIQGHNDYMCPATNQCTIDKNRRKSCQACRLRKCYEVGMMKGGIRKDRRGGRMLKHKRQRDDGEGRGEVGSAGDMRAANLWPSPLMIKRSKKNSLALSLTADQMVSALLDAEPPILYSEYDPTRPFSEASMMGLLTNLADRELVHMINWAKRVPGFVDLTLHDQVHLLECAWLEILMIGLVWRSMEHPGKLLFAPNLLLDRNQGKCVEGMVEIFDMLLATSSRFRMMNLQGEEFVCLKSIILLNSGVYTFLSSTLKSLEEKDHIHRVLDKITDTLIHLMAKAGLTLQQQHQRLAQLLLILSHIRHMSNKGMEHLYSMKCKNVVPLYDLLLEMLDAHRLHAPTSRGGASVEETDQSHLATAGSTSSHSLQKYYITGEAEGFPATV

As for `C/C=C/C=C/COC(=O)C(C)C`, in [1], the Potency was 30.6 µM (active). In addition, the Potency entry in experiment [2], in experiment [3] and in experiment [5] was “inactive” in each case. For the same molecule, the outcome in experiment [4] was inactive.
For `O=C1c2ccccc2C(=O)N1SC1CCCCC1`, the Potency was 15.3 µM (active) in experiment [1] and 54.5 µM (active) in experiment [3]. For the same molecule, the Potency result in [6], in experiment [7], in [8] and in experiment [5] was “inactive” each time. Moreover, the call in experiment [4] was inactive.
On to `O=S(=O)(O)c1ccccc1/C=C/c1ccc(-c2ccc(/C=C/c3ccccc3S(=O)(=O)O)cc2)cc1`, for which the Potency result in [1], in experiment [3], in experiment [9] and in experiment [8] was “inactive” throughout. Further, in experiment [2], the Potency was 39.1 µM (active). Further, the result in experiment [4] was inactive.
For the molecule `Cc1ccc(O)c(O)c1`, the Potency in experiment [1] was 5.29 µM (active). In addition, the Potency entry in experiment [2], in experiment [7], in experiment [3], in experiment [9] and in [8] was “inactive” each time.
Regarding `CCCNCCC`, the Potency result in experiment [1], in [2], in experiment [7], in [9] and in experiment [5] was “inactive” throughout. Moreover, the result in experiment [4] was inactive.
As for `O=c1[nH]c(=O)n([C@H]2C[C@H](O)[C@@H](CO)O2)cc1F`, the Potency entry in experiment [1], in experiment [2], in experiment [7], in experiment [8] and in experiment [5] was “inactive” throughout. Besides, the Potency in experiment [3] was 0.15 µM (active). For the same molecule, the call in [4] was inactive.
With `CN(C)C(=O)COC(=O)Cc1ccc(OC(=O)c2ccc(N=C(N)N)cc2)cc1`, the Potency entry in experiment [1], in experiment [2], in experiment [7], in [3], in experiment [9] and in experiment [5] was “inactive” throughout. Besides, the molecule was classed as inactive in experiment [4].
In the case of `CC[C@H](C)COC(=O)/C=C/c1ccc(N=Cc2ccc(OC)cc2)cc1`, the Potency result in experiment [1] was “inactive”. Moreover, the Potency was 54.4 µM (active) in experiment [6] and 6.1 µM (active) in experiment [3]. In addition, the outcome in experiment [4] was inactive.
Turning to `Cc1cccc(C(=O)O)c1O`, the Potency result in experiment [1], in [7], in [3], in experiment [9], in experiment [8] and in [5] was “inactive” throughout. In addition, the molecule was called inactive in experiment [4].
On to `COc1ccc2c(c1)c(CC(=O)OC/C=C(\C)CC/C=C(\C)CCC=C(C)C)c(C)n2C(=O)c1ccc(Cl)cc1`, for which the Potency entry in experiment [1], in experiment [7], in experiment [3], in experiment [9], in [8] and in experiment [5] was “inactive” in each case. In addition, the result in experiment [4] was inactive.
For the molecule `CCCCCCCCCCC[C@@H](C[C@@H]1OC(=O)[C@H]1CCCCCC)OC(=O)[C@H](CC(C)C)NC=O`, the Potency entry in [1], in [7], in [3], in experiment [9], in [8] and in experiment [5] was “inactive” in each case. Further, the outcome in experiment [4] was inactive.
`Cc1c2ccccc2c(C)c2c1ccc1ccccc12`: the Potency in [1] was 10.9 µM (active); in [7], 53.9 µM (active) and 61.1 µM (active); in experiment [3] it was 30.3 µM (active) and 27.3 µM (active); in [9], 24.3 µM (active). For the same molecule, the result in [10] and in experiment [4] was inactive. The Potency entry in experiment [5] was “inactive”.
As to `OC1CCCc2ccccc21` (stereo not drawn), the Potency entry in experiment [1], in experiment [7], in experiment [3], in experiment [9], in experiment [8] and in [5] was “inactive” throughout. Also, in experiment [4], the molecule was classed as inactive.

The values above are taken from PubChem BioAssay (Tox21).
